# From PubChem BioAssay (NCI)
# This is part of a sample that, as a whole, favours compounds with a hit. Of some 79,000 tested, about 15% had one in any assay. Unmarked numbers belong to inactive results. The source made the active and inactive calls. Rule as the data show it: active = growth inhibition above about 70%; inactive = the rest.
# Assays:
# [1] = NCI Yeast Anticancer Drug Screen. Data for the rad52 strain (AID 147);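 also: 0% = growth of vehicle-treated control cultures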; details: S. cerevisiae rad52 mutant growth inhibition, active compounds read high
# Procedure, shortened: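 Growth of repair-deficient yeast cells was compared between compound-treated and vehicle-treated cultures to give percent inhibition.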
# [2] = NCI Yeast Anticancer Drug Screen. Data for the wt1 strain (AID 149);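 also: 0% = growth of vehicle-treated wt1 cultures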; details: S. cerevisiae wt1 strain (SPY 50644) growth inhibition, active compounds read high
# Procedure, shortened: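 Using yeast strain wt1, compound-induced growth inhibition was determined against vehicle-treated cultures.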
# [3] = NCI Yeast Anticancer Drug Screen. Data for the rad50EPP+ strain (AID 151);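 also: 0% = growth of vehicle-treated control cultures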; details: S. cerevisiae rad50 mutant strain, active compounds read high
# Procedure, shortened: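 Measured: growth inhibition of rad50EPP+ yeast. Reference: vehicle-treated controls. Screen uses strains with defined genetic alterations in DNA damage repair or cell cycle control.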
# [4] = NCI Yeast Anticancer Drug Screen. Data for the rad50 strain (AID 155);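 also: 0% = growth of vehicle-only cultures of the same strain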; details: S. cerevisiae rad50 strain growth inhibition, active compounds read high
# Procedure, shortened: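 Relative growth inhibition (compound vs vehicle) was measured in yeast with a defined repair-gene alteration.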
# [5] = NCI Yeast Anticancer Drug Screen. Data for the mec2-1 strain (AID 157); details: S. cerevisiae mec2-1 strain, active compounds read high
# Procedure, shortened: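 Compounds were applied to mec2-1 yeast cells. Their growth was then compared with that of vehicle-treated cultures to give growth inhibition.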
# [6] = NCI Yeast Anticancer Drug Screen. Data for the rad14 strain (AID 159);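 also: 0% = growth of vehicle-treated control cultures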; details: S. cerevisiae rad14 strain growth inhibition, active compounds read high
# Procedure, shortened: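 Screen for anticancer potential: a yeast strain altered in DNA damage repair is grown with compound, and reduced growth is quantified against vehicle controls.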
# [7] = NCI Yeast Anticancer Drug Screen. Data for the sgs1 mgt1 strain (AID 161);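 also: 0% = growth of cultures given vehicle only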; details: S. cerevisiae sgs1 mgt1 strain, active compounds read high
# Procedure, shortened: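 Percent growth inhibition was derived by comparing compound-exposed mutant yeast with vehicle-exposed cultures. The strain carries alterations in DNA damage repair.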
# [8] = NCI Yeast Anticancer Drug Screen. Data for the CLN2oe strain (AID 163);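 also: 0% = growth of vehicle-only control cultures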; details: S. cerevisiae CLN2oe strain, active compounds read high
# Procedure, shortened: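 Cells of an engineered yeast line with disturbed cell-cycle regulation are treated with compound. Inhibition of growth is then calculated relative to the vehicle-treated reference.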
# [9] = NCI Yeast Anticancer Drug Screen. Data for the cln2 rad14 strain (AID 165);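 also: 0% = growth equal to vehicle treated cultures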; details: S. cerevisiae cln2 rad14 strain, active compounds read high
# Procedure, shortened: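 Strain: cln2 rad14 yeast, altered in cell cycle control and DNA damage repair. Read-out: growth inhibition vs vehicle.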
# [10] = NCI Yeast Anticancer Drug Screen. Data for the bub3 strain (AID 167); details: S. cerevisiae bub3 mutant strain, active compounds read high
# Procedure, shortened: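 Screening used yeast with an engineered genetic alteration affecting cell cycle control. Compound-exposed cultures were compared with vehicle cultures, and reduced growth was taken as inhibition.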
# [11] = NCI Yeast Anticancer Drug Screen. Data for the wt2 strain (AID 169);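 also: 0% = growth of vehicle-treated yeast cultures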; details: S. cerevisiae wt2 strain growth inhibition, active compounds read high
# Procedure, shortened: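 Growth of compound-treated yeast is measured and expressed as inhibition relative to vehicle-only controls.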
# [12] = NCI Yeast Anticancer Drug Screen. Data for the mlh1 strain (AID 171);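 also: 0% = growth of vehicle-treated control cultures of the same strain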; details: S. cerevisiae mlh1 strain growth inhibition, active compounds read high
# Procedure, shortened: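 Test agents were incubated with yeast bearing a defined DNA damage repair or cell cycle control alteration; values are growth inhibition normalised to vehicle-treated cultures.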
# [13] = NCI Yeast Anticancer Drug Screen. Data for the sgs1 strain (AID 173);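 also: 0% = growth of vehicle-only control cultures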; details: S. cerevisiae sgs1 mutant, active compounds read high
# Procedure, shortened: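 Strain with an altered DNA repair or cell cycle pathway exposed to compound. Growth then measured. Value = inhibition versus vehicle control.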
# [14] = NCI Yeast Anticancer Drug Screen. Data for the mlh1 rad18 strain (AID 175); details: S. cerevisiae mlh1 rad18 strain growth inhibition, active compounds read high
# Procedure, shortened: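 A repair-deficient yeast strain is exposed to test compound, and growth is scored relative to vehicle-treated controls.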
# [15] = NCI Yeast Anticancer Drug Screen. Data for the rad18 strain (AID 177); details: S. cerevisiae rad18 mutant growth inhibition, active compounds read high
# Procedure, shortened: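 DNA-repair-defective yeast; compound treatment; growth inhibition scored against vehicle.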
# [16] = NCI Yeast Anticancer Drug Screen. Data for the mgt1 strain (AID 153); details: S. cerevisiae mgt1 mutant growth inhibition, active compounds read high
# Procedure, shortened: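 Compounds were applied to mgt1 mutant yeast, and growth was then compared against vehicle-treated control cultures to give percent inhibition.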
# [17] = at 5.0 µM (retest, dose inferred, filed as 0.5)
# [18] = at 50.0 µM (retest, dose inferred, filed as 5.0)
structure (smiles),measurement,setting,value
O=C(Nc1ccc(Cl)cc1)c1cc2cc(N=Nc3ccccc3Cl)ccc2oc1=O,growth inhibition,[1]; at 1.2 µM,8%
same,growth inhibition,[1]; at 3.7 µM,25%
same,growth inhibition,[1]; at 11.0 µM,58%
same,growth inhibition,[1]; at 33.0 µM,89% (active)
same,growth inhibition,[1]; at 100.0 µM,92% (active)
same,growth inhibition,[2]; at 1.2 µM,3%
same,growth inhibition,[2]; at 3.7 µM,8%
same,growth inhibition,[2]; at 11.0 µM,26%
same,growth inhibition,[2]; at 33.0 µM,72% (active)
same,growth inhibition,[2]; at 100.0 µM,93% (active)
same,growth inhibition,[3]; at 1.2 µM,39%
same,growth inhibition,[3]; at 3.7 µM,75% (active)
same,growth inhibition,[3]; at 11.0 µM,89% (active)
same,growth inhibition,[3]; at 33.0 µM,90% (active)
same,growth inhibition,[3]; at 100.0 µM,86% (active)
same,growth inhibition,[4]; at 1.2 µM,4%
same,growth inhibition,[4]; at 3.7 µM,13%
same,growth inhibition,[4]; [17],54%
same,growth inhibition,[4]; at 11.0 µM,38%
same,growth inhibition,[4]; at 33.0 µM,84% (active)
same,growth inhibition,[4]; [18],54%
same,growth inhibition,[4]; at 50.0 µM,88.8% (active)
same,growth inhibition,[4]; at 100.0 µM,90% (active)
same,growth inhibition,[5]; at 1.2 µM,3%
same,growth inhibition,[5]; at 3.7 µM,10%
same,growth inhibition,[5]; [17],7%
same,growth inhibition,[5]; at 11.0 µM,40%
same,growth inhibition,[5]; at 33.0 µM,94% (active)
same,growth inhibition,[5]; [18],7%
same,growth inhibition,[5]; at 50.0 µM,88.5% (active)
same,growth inhibition,[5]; at 100.0 µM,95% (active)
same,growth inhibition,[6]; at 1.2 µM,4%
same,growth inhibition,[6]; at 3.7 µM,5%
same,growth inhibition,[6]; at 11.0 µM,62%
same,growth inhibition,[6]; at 33.0 µM,95% (active)
same,growth inhibition,[6]; at 100.0 µM,94% (active)
same,growth inhibition,[7]; [17],25%
same,growth inhibition,[7]; [18],25%
same,growth inhibition,[7]; at 50.0 µM,84.8% (active)
same,growth inhibition,[8]; at 1.2 µM,3%
same,growth inhibition,[8]; at 3.7 µM,13%
same,growth inhibition,[8]; at 11.0 µM,40%
same,growth inhibition,[8]; at 33.0 µM,89% (active)
same,growth inhibition,[8]; at 100.0 µM,92% (active)
same,growth inhibition,[9]; [17],12%
same,growth inhibition,[9]; [18],12%
same,growth inhibition,[9]; at 50.0 µM,82.8% (active)
same,growth inhibition,[10]; at 1.2 µM,-14%
same,growth inhibition,[10]; at 3.7 µM,-19%
same,growth inhibition,[10]; [17],13%
same,growth inhibition,[10]; at 11.0 µM,26%
same,growth inhibition,[10]; at 33.0 µM,93% (active)
same,growth inhibition,[10]; [18],13%
same,growth inhibition,[10]; at 50.0 µM,86.2% (active)
same,growth inhibition,[10]; at 100.0 µM,93% (active)
same,growth inhibition,[11]; at 1.2 µM,5%
same,growth inhibition,[11]; at 3.7 µM,15%
same,growth inhibition,[11]; at 11.0 µM,57%
same,growth inhibition,[11]; at 33.0 µM,91% (active)
same,growth inhibition,[11]; at 100.0 µM,94% (active)
same,growth inhibition,[12]; at 1.2 µM,1%
same,growth inhibition,[12]; at 3.7 µM,7%
same,growth inhibition,[12]; at 11.0 µM,38%
same,growth inhibition,[12]; at 33.0 µM,95% (active)
same,growth inhibition,[12]; at 100.0 µM,95% (active)
same,growth inhibition,[13]; at 1.2 µM,11%
same,growth inhibition,[13]; at 3.7 µM,24%
same,growth inhibition,[13]; at 11.0 µM,70% (active)
same,growth inhibition,[13]; at 33.0 µM,93% (active)
same,growth inhibition,[13]; at 100.0 µM,92% (active)
same,growth inhibition,[14]; [17],23%
same,growth inhibition,[14]; [18],23%
same,growth inhibition,[14]; at 50.0 µM,85.4% (active)
same,growth inhibition,[15]; at 1.2 µM,4%
same,growth inhibition,[15]; at 3.7 µM,24%
same,growth inhibition,[15]; at 11.0 µM,68%
same,growth inhibition,[15]; at 33.0 µM,92% (active)
same,growth inhibition,[15]; at 100.0 µM,91% (active)
C/C(=N\OCC(O)CNCCSCc1ccccc1)c1ccccc1Cl (stereo not drawn),growth inhibition,[1]; at 1.2 µM,2%
same,growth inhibition,[1]; at 3.7 µM,5%
same,growth inhibition,[1]; at 11.0 µM,26%
same,growth inhibition,[1]; at 33.0 µM,45%
same,growth inhibition,[1]; at 100.0 µM,80% (active)
same,growth inhibition,[2]; at 1.2 µM,-3%
same,growth inhibition,[2]; at 3.7 µM,0%
same,growth inhibition,[2]; at 11.0 µM,6%
same,growth inhibition,[2]; at 33.0 µM,19%
same,growth inhibition,[2]; at 100.0 µM,40%
same,growth inhibition,[3]; at 1.2 µM,-1%
same,growth inhibition,[3]; at 3.7 µM,0%
same,growth inhibition,[3]; at 11.0 µM,2%
same,growth inhibition,[3]; at 33.0 µM,6%
same,growth inhibition,[3]; at 100.0 µM,12%
same,growth inhibition,[16]; at 1.2 µM,4%
same,growth inhibition,[16]; at 3.7 µM,9%
same,growth inhibition,[16]; at 11.0 µM,34%
same,growth inhibition,[16]; at 33.0 µM,85% (active)
same,growth inhibition,[16]; at 100.0 µM,100% (active)
same,growth inhibition,[4]; at 1.2 µM,12%
same,growth inhibition,[4]; at 3.7 µM,-12%
same,growth inhibition,[4]; [17],40%
same,growth inhibition,[4]; at 11.0 µM,64%
same,growth inhibition,[4]; at 33.0 µM,77% (active)
same,growth inhibition,[4]; [18],69%
same,growth inhibition,[4]; at 50.0 µM,80.9% (active)
same,growth inhibition,[4]; at 100.0 µM,95% (active)
same,growth inhibition,[5]; at 1.2 µM,3%
same,growth inhibition,[5]; at 3.7 µM,4%
same,growth inhibition,[5]; [17],2%
same,growth inhibition,[5]; at 11.0 µM,28%
same,growth inhibition,[5]; at 33.0 µM,50%
same,growth inhibition,[5]; [18],48%
same,growth inhibition,[5]; at 50.0 µM,82.7% (active)
same,growth inhibition,[5]; at 100.0 µM,88% (active)
same,growth inhibition,[7]; [17],30%
same,growth inhibition,[7]; [18],58%
same,growth inhibition,[7]; at 50.0 µM,87.5% (active)
same,growth inhibition,[8]; at 1.2 µM,-3%
same,growth inhibition,[8]; at 3.7 µM,12%
same,growth inhibition,[8]; at 11.0 µM,30%
same,growth inhibition,[8]; at 33.0 µM,47%
same,growth inhibition,[8]; at 100.0 µM,75% (active)
same,growth inhibition,[10]; at 1.2 µM,6%
same,growth inhibition,[10]; at 3.7 µM,25%
same,growth inhibition,[10]; [17],29%
same,growth inhibition,[10]; at 11.0 µM,54%
same,growth inhibition,[10]; at 33.0 µM,81% (active)
same,growth inhibition,[10]; [18],73% (active)
same,growth inhibition,[10]; at 50.0 µM,86% (active)
same,growth inhibition,[10]; at 100.0 µM,97% (active)
same,growth inhibition,[11]; at 1.2 µM,-1%
same,growth inhibition,[11]; at 3.7 µM,8%
same,growth inhibition,[11]; at 11.0 µM,11%
same,growth inhibition,[11]; at 33.0 µM,30%
same,growth inhibition,[11]; at 100.0 µM,81% (active)
same,growth inhibition,[12]; at 1.2 µM,3%
same,growth inhibition,[12]; at 3.7 µM,4%
same,growth inhibition,[12]; at 11.0 µM,24%
